The values below come from publication PMC7862700, “An all-to-all approach to the identification of sequence-specific readers for epigenetic DNA modifications on cytosine”.

Common to all, as to experiment: DAPPL (digital affinity profiling via proximity ligation, sequencing); 10 mM Tris-HCl pH 7.5, 50 mM NaCl, 1 mM DTT, 4% glycerol, room temperature, 30 min; GST-TFs on glutathione beads, 16-mer random dsDNA library, 0.1% formaldehyde crosslink after washing; high values mean tight binding
Holding throughout (details): protein: recombinant; tags: N-terminal GST; dsDNA, one strand shown

In assay [1] the target is ELF4 (Homo sapiens, UniProt Q99607 1-663). The method, boiled down:
(§1)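 Binding signal is each hexamer's read frequency for a factor divided by its frequency in the tag-only sample. The factors were GST-fused human transcription factors from yeast, captured on glutathione beads, DNA-barcoded and pooled with that sample. Pools were incubated with 200 nmole of a random double-stranded 16-mer DNA library in Tris/NaCl/DTT/glycerol buffer at room temperature for 30 min, then washed, crosslinked with 0.1% formaldehyde, proximity-ligated with BsaI/T4 ligase (1 h, 37 °C), PCR-amplified and sequenced on an Illumina NextSeq500.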

Assay [2] deals with T1, ELF3 (Homo sapiens, UniProt P78545 1-371).
T1 sequence: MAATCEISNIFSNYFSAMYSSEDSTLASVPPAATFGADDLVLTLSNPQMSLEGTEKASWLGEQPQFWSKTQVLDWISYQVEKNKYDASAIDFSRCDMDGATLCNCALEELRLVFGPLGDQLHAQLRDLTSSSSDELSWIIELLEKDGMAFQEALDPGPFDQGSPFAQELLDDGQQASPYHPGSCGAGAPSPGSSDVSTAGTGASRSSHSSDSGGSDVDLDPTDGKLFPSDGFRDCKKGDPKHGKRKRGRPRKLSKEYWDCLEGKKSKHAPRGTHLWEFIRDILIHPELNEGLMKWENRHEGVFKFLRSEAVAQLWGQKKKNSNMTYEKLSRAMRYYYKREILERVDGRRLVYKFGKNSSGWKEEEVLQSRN
The method, boiled down: as §1

Assay [3] has as its target CRX (Homo sapiens, UniProt O43186 1-299). The method, boiled down:
as §1

In assay [4] the target is T2, ETV3L (Homo sapiens, UniProt Q6ZN32 1-361).
T2 sequence: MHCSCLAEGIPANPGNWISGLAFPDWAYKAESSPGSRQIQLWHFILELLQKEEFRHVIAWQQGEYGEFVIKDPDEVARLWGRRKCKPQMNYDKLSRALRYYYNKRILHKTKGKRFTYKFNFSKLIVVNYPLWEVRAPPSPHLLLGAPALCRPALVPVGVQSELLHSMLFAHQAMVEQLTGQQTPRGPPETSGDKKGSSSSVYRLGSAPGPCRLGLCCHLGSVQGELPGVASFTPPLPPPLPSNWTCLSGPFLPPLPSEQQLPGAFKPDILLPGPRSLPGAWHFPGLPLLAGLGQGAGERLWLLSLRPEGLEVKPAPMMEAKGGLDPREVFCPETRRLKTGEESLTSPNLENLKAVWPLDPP
The method, boiled down:
as §1

In assay [5] the target is T3, ELK4 (Homo sapiens, UniProt P28324-2 1-405).
T3 sequence: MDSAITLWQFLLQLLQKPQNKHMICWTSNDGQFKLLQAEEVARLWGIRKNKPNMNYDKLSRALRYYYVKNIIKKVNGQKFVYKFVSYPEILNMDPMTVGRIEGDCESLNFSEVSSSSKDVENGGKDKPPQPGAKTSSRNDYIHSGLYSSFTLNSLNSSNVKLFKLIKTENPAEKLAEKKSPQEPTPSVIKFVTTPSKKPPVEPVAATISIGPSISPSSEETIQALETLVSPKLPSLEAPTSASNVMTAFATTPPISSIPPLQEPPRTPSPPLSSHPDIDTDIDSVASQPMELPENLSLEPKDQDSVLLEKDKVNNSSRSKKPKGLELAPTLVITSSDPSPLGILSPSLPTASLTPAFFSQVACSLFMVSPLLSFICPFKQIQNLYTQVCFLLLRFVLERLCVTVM
The procedure, abridged:
as §1

In assay [6] the target is T4, GABPA (Homo sapiens, UniProt Q06546 1-454).
T4 sequence: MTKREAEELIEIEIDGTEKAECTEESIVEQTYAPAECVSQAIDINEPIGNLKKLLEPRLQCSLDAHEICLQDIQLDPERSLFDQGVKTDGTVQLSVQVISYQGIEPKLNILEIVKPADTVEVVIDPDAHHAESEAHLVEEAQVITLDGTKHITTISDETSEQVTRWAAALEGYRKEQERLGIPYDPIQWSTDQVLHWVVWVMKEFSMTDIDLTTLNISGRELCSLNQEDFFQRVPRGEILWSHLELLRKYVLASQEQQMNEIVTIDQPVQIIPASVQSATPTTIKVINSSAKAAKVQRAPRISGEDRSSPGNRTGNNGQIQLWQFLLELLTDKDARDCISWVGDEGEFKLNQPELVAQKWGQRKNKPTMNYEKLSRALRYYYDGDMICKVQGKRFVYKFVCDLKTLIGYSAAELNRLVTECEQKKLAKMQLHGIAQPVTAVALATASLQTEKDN
The method, boiled down:
as §1

Assay [7] concerns the target T5, EHF (Homo sapiens, UniProt Q9NZC4 1-300).
T5 sequence: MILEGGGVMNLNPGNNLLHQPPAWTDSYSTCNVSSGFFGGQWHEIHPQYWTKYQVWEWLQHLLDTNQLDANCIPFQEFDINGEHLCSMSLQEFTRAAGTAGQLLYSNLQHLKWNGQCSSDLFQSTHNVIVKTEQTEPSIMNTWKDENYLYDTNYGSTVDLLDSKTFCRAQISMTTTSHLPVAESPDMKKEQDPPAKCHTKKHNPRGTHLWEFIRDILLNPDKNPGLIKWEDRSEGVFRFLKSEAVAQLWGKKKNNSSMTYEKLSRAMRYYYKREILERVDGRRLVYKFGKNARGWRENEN
The procedure, abridged: as §1

Assay [8] has as its target T6, ELK3 (Homo sapiens, UniProt P41970 1-407).
T6 sequence: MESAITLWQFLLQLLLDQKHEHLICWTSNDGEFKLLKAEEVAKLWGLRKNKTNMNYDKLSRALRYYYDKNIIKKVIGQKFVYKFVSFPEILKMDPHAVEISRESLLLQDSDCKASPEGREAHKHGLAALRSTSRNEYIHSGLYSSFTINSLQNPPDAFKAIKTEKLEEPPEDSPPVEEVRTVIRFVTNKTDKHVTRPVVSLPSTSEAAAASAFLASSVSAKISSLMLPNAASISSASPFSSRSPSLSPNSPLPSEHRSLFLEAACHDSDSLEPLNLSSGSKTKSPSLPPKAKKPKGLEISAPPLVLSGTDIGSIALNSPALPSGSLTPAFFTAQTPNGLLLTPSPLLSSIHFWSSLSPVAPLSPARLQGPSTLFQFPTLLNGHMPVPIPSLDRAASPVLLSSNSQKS
The procedure, abridged:
as §1

In assay [9] the target is T7, ETV7 (Homo sapiens, UniProt Q9Y603 1-341).
T7 sequence: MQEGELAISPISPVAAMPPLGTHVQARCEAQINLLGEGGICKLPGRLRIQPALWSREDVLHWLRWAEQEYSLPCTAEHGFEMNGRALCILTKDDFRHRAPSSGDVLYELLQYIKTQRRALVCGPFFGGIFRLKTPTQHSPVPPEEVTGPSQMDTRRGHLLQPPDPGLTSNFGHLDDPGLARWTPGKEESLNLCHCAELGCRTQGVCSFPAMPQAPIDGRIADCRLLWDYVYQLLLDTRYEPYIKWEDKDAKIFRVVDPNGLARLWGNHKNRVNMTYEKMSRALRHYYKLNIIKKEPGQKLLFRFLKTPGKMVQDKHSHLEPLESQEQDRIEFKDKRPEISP
The procedure, abridged:
as §1

In assay [10] the target is T8, ELK1 (Homo sapiens, UniProt P19419 1-428).
T8 sequence: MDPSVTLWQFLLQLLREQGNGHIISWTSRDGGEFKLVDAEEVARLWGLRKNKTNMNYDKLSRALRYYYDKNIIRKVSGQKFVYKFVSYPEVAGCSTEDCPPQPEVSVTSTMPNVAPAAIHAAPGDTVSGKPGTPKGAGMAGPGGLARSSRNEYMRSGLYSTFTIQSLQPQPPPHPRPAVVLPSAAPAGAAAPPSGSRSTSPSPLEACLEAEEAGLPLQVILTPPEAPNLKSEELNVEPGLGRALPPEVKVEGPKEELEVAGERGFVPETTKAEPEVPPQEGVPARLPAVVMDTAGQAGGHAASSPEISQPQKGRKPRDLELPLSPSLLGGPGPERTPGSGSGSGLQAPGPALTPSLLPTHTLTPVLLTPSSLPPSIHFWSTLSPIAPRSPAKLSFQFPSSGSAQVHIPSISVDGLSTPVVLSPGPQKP
The method, boiled down: as §1

Assay [11] concerns the target ELF1 (Homo sapiens, UniProt P32519 1-619). The method, boiled down: as §1
The target in assay [12] is SPI1 (Homo sapiens, UniProt P17947 1-270). The procedure, abridged:
as §1

In assay [13] the target is T9, ETV2 (Homo sapiens, UniProt O00321 1-342).
T9 sequence: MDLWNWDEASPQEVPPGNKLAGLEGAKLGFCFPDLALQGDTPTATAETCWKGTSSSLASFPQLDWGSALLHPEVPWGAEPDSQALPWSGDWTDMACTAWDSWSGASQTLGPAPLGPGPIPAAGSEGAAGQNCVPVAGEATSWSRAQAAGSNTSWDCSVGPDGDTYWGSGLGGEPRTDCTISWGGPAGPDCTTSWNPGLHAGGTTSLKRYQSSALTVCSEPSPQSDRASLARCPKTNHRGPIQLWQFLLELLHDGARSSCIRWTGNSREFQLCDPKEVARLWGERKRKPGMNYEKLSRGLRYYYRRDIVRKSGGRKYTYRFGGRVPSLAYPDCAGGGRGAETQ
The procedure, abridged:
as §1

The target of assay [14] is ETV1 (Homo sapiens, UniProt P50549 1-477). The method, boiled down: as §1
Chain of ETV1 (P50549 whole entry): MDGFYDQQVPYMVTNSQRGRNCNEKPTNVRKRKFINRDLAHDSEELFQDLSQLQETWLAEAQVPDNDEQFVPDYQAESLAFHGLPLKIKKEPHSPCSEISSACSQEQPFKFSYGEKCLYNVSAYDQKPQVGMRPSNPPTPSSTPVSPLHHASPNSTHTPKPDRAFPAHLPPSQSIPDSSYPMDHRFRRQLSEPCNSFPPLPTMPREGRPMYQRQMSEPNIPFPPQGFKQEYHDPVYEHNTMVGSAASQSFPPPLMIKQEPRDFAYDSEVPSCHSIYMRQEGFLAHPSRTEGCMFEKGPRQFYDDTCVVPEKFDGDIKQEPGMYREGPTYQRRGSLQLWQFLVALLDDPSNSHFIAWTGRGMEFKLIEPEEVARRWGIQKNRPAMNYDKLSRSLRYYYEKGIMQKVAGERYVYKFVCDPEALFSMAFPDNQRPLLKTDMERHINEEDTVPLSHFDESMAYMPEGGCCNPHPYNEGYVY
Assay [15] has as its target T10, ETS2 (Homo sapiens, UniProt P15036 1-469).
T10 sequence: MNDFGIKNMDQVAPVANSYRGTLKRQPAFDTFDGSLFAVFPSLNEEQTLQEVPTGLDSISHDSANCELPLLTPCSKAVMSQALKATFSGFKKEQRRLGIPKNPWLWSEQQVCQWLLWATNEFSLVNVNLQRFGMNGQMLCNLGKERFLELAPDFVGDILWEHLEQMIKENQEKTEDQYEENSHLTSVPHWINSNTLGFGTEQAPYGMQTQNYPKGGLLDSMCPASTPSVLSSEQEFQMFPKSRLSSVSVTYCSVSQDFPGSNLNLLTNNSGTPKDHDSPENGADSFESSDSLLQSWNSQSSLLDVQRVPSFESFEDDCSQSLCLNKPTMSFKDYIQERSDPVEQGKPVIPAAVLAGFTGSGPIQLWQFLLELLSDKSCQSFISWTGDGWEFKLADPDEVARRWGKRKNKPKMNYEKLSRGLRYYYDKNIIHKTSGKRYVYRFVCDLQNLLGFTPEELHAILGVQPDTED
The procedure, abridged: as §1

For assay [16], the target named is T11, ELF5 (Homo sapiens, UniProt Q9UKW6-2 1-255).
T11 sequence: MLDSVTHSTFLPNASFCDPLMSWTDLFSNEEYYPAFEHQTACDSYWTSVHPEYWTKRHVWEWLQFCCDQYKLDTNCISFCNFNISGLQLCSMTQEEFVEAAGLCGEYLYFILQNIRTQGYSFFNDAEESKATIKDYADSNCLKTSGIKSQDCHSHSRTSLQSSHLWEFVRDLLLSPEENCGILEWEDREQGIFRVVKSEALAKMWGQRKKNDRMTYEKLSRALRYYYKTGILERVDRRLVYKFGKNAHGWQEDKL
The method, boiled down: as §1

The target of assay [17] is ETV6 (Homo sapiens, UniProt P41212 1-452). The method, boiled down:
as §1

Chain of CRX (O43186 whole entry): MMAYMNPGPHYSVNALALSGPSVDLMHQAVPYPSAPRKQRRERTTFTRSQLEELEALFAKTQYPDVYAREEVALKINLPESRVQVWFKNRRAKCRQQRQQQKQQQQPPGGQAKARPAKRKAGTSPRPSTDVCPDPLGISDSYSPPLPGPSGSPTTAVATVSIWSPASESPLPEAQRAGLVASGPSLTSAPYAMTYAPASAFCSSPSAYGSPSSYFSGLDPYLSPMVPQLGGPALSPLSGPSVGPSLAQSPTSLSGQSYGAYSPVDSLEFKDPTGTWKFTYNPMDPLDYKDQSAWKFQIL
Chain of ELF4 (Q99607 whole entry, the tested form may be a part): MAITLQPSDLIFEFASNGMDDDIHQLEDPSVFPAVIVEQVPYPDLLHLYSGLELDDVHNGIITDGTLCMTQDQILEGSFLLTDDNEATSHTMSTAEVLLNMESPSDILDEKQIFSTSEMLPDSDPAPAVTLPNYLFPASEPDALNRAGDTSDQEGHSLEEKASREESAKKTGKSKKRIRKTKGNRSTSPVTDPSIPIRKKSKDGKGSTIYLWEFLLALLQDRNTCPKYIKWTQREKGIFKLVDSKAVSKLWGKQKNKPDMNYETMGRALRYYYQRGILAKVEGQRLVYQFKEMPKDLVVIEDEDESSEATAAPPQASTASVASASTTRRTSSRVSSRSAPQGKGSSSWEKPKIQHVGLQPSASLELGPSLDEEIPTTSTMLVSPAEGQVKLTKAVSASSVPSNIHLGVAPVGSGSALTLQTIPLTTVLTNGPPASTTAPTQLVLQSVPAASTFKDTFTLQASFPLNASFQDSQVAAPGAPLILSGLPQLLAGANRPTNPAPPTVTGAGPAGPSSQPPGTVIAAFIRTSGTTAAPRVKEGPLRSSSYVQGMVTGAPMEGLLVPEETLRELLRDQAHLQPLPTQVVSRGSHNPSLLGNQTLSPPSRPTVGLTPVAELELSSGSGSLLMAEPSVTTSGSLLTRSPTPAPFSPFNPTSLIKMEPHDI
Chain of ELF1 (P32519 whole entry): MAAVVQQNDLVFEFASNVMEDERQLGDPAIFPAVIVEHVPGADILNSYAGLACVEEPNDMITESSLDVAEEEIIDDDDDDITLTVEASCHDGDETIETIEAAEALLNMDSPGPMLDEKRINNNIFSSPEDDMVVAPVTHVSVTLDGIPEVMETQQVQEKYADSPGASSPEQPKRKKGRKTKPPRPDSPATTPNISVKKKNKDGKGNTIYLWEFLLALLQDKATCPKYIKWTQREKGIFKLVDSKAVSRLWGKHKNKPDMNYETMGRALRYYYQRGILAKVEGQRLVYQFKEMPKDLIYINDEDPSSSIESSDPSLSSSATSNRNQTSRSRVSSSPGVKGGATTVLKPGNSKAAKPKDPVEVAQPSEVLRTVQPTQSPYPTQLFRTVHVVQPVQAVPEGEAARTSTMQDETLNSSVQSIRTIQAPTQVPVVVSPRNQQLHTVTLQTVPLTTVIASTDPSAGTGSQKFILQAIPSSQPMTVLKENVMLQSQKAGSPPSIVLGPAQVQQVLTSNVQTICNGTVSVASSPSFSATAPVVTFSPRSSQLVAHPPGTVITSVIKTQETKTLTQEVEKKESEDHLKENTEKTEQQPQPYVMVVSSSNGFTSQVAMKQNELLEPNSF
Chain of ETV6 (P41212 whole entry): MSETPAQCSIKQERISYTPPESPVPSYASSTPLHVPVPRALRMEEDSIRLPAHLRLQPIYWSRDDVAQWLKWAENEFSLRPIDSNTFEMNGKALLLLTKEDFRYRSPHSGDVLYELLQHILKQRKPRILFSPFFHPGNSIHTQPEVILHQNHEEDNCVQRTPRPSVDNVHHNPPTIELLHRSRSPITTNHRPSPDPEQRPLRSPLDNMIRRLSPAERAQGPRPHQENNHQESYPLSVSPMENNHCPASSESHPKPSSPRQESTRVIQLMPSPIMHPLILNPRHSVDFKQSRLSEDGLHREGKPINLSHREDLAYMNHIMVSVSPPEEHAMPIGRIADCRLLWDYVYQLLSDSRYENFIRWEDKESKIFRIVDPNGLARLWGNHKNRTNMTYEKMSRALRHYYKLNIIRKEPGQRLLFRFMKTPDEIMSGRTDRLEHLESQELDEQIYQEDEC

Turning to GACTAT, the binding signal in assay [1] is 1.01 fold enrichment (6-mer frequency, TF over GST control); in [2], 1.03 fold enrichment (6-mer frequency, TF over GST control); in assay [3] it was 1.02 fold enrichment (6-mer frequency, TF over GST control); in [4], 1.04 fold enrichment (6-mer frequency, TF over GST control).
As to GTGGTC, the binding signal in assay [5] was 1.06 fold enrichment (6-mer frequency, TF over GST control).
Consider GCATAC, for which the binding signal in [6] was 1.01 fold enrichment (6-mer frequency, TF over GST control); in assay [7] it was 1.01 fold enrichment (6-mer frequency, TF over GST control); in assay [8], 1.05 fold enrichment (6-mer frequency, TF over GST control); in assay [1] it was 1.01 fold enrichment (6-mer frequency, TF over GST control); in assay [9], 1 fold enrichment (6-mer frequency, TF over GST control).
Consider GCAGGT, for which the binding signal in [5] was 1.01 fold enrichment (6-mer frequency, TF over GST control).
As for CAAAAG, the binding signal was 1.02 fold enrichment (6-mer frequency, TF over GST control) in assay [10]; 1.04 fold enrichment (6-mer frequency, TF over GST control) in assay [6]; 1.01 fold enrichment (6-mer frequency, TF over GST control) in assay [11]; 1 fold enrichment (6-mer frequency, TF over GST control) in [7]; 1.08 fold enrichment (6-mer frequency, TF over GST control) in assay [12]; 1.05 fold enrichment (6-mer frequency, TF over GST control) in assay [5]. For the same sequence, the binding signal in [13] is 1.05 fold enrichment (6-mer frequency, TF over GST control); in assay [2] it was 1.06 fold enrichment (6-mer frequency, TF over GST control); in assay [3] it was 1.02 fold enrichment (6-mer frequency, TF over GST control); in [14] it was 1 fold enrichment (6-mer frequency, TF over GST control); in [15], 1.04 fold enrichment (6-mer frequency, TF over GST control); in assay [9], 1 fold enrichment (6-mer frequency, TF over GST control). Also, the binding signal in assay [16] is 1 fold enrichment (6-mer frequency, TF over GST control); in assay [17] it was 1.01 fold enrichment (6-mer frequency, TF over GST control).
